Screening data deposited in PubChem by National Center for Advancing Translational Sciences (NCATS).
In the library only some 21% were active in any assay of this set; here they are far more common.
Cycloheximide cs = affects cycloheximide protein synthesis inhibition readout, counter-screen. 300,000 compounds, 12% hits. cell reporter, cycloheximide protein synthesis inhibition counterscreen. AID 2314. max response, %; in the data active = max response mostly above about 13%, no sharp cut-off; inactive = mostly below about 14%; also: read at 38.3 µM for the half of the compounds with a filed dose
NS1 inh = inhibitors of influenza NS1 protein function; AID 2326; 270,000 compounds, 0.4% hits; Potency, µM (highest dose often 46.1 µM); calls by dose curve; also: actives are rising curves; nearly all actives have a fitted effect of over 50% in size
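Recovery from NS1-induced slow growth read by OD600 in budding yeast switched to galactose assay medium (pH 6.0, -URA) at 1:100 dilution. Compound 23 nl per well; the matching strain lacking NS1 serves as control.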
Shiga toxin inh = blocks Shiga toxin action in Vero cells. Vero cells, Shiga toxin protein synthesis inhibition reporter. inhibition, % at 38.7 µM. 290,000 compounds, 9.2% hits; in the data active = inhibition mostly above about 28%, no sharp cut-off; inactive = mostly below about 43%
Pf growth 48h = inhibits P. falciparum growth in the first generation, 48 h; P. falciparum luciferase growth in erythrocytes, 48 h; 310,000 compounds, 5.9% hits; Potency, µM (top dose mostly 28.7 µM), most hits filed as inhibitors
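In quantitative HTS format, infected erythrocytes bearing luciferase-reporter parasites were treated for a single generation at 37 C. Luminescence after adding detection reagent served as the growth measure.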
Pf growth 96h = inhibits malaria parasite growth, 96 h | P. falciparum luciferase reporter growth, 96 h | 320,000 compounds, 6.9% hits | Potency, µM (top dose mostly 28.7 µM), usual class: inhibitors
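Two parasite generations (96 h, 37 C, 5% CO2) of compound exposure in infected erythrocytes (0.05% parasitemia, 2% hematocrit). Luciferase-reporter P. falciparum; decreased luminescence indicates inhibited growth, aimed at apicoplast-acting delayed death.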
Of the large screens only hits and unclear results are named; the others gave an inactive call. Unless noted, calls follow the shape of the dose curve; as a rule, active = well fitted inhibition curve with a large enough effect; inconclusive = small, poorly fitted or top-dose-only effect, or another doubt; inactive = no such curve, though single readings can be large or run the other way.

O=C(N/N=C/c1ccccn1)c1ccc(Br)o1	Cycloheximide cs 19, Shiga toxin inh 44, Pf growth 48h inconclusive, Pf growth 96h inconclusive
O=C(OCC(=O)N1CCN(C(=O)c2ccco2)CC1)c1ccccc1OCc1ccc(Cl)cc1	none
CS(=O)(=O)N(CC(=O)NCCSCc1ccccc1)c1ccccc1Br	Pf growth 96h 7.38µM
COC(=O)NNC(=O)c1ccc(C)c(Br)c1	Pf growth 96h inconclusive
COCCCNC(=O)C(=O)C1C(=O)Nc2ccccc21 (configuration not stated)	none
O=C(CSc1nc2ccsc2c(=O)n1NC(=O)c1ccccc1)NCc1ccco1	none
c1cc(CN2CCCCC2)cc(OCCCNc2nc3ccccc3s2)c1	Pf growth 48h 13µM, Pf growth 96h 4.8µM (no result: Cycloheximide cs, Shiga toxin inh)
O=C(CCN1C(=O)C2C3CCC(C3)C2C1=O)Nc1cccc(Cl)c1 (configuration not stated)	none
CN1CCC(=NNC(=O)CN(c2ccccc2)S(=O)(=O)c2ccccc2)CC1	NS1 inh inconclusive
CNC(=O)c1c(NC(=O)c2nc3ccccc3s2)sc2c1CCC2	Cycloheximide cs 26, Shiga toxin inh 94 (no result: Pf growth 48h)
CC(C)(C)c1cc(CCC(=O)NCc2ccncc2)cc(C(C)(C)C)c1O	Cycloheximide cs 19.5, Pf growth 48h inconclusive, Pf growth 96h inconclusive
COc1ccc(C)cc1NC(=O)C(Sc1nnc2ccccn12)c1ccccc1 (configuration not stated)	none
CCCc1cc2c(-c3ccccc3)cc(=O)oc2cc1OCc1ccc(C(=O)O)o1	Pf growth 48h inconclusive, Pf growth 96h inconclusive (no result: NS1 inh)
CC1(C)CC(=O)c2c(nc3ccccc3c2N)C1	Pf growth 48h inconclusive, Pf growth 96h inconclusive
CC(C)(C)c1ccc(Cc2n[nH]c(=S)[nH]c2=O)cc1	none
COc1ccccc1-c1noc(-c2ccccc2C(=O)NCC2CCCO2)n1 (configuration not stated)	Cycloheximide cs 16.1
COc1ccc(-c2nnc(-c3cccnc3)o2)cc1	Cycloheximide cs 28, Shiga toxin inh 62
O=C(NCc1ccc(Cl)cc1)c1cnccn1	Pf growth 96h inconclusive
O=S(=O)(NC1CCCC1)c1cccc(S(=O)(=O)N2CCC(n3nnc4ccccc43)CC2)c1	Pf growth 48h 10µM
Cc1c(C(=O)O)oc2c1C(O)CC(C)(C)C2 (configuration not stated)	none
CCOC(=O)/C=C/C(=O)NNC(=O)c1ccccc1Cl	none
CC(=O)c1ccc(Nc2nc(C)cc(C)n2)cc1	Cycloheximide cs 28, Pf growth 96h inconclusive
CCOC(=O)C(=Cc1ccc(-n2ccnc2)cc1)C(=O)OCC	Pf growth 48h 13µM, Pf growth 96h inconclusive (no result: NS1 inh)
CCc1nc(Nc2ccc3c(c2)OCCO3)c2oc3ccccc3c2n1	Cycloheximide cs 17 (no result: Pf growth 48h)
Cc1cn([C@H]2C[C@H](N=[N+]=[N-])[C@@H](CO)O2)c(=O)[nH]c1=O	none
O=C(c1cccc(-c2ccc(O)cc2)c1)N1CCOCC1	Cycloheximide cs 13 (no result: Pf growth 48h)
CSC1=NSC2=NC(=O)/C(=C/c3coc4ccc(O)cc4c3=O)C(=N)N12	none
O=C(NCc1cc2ccccc2[nH]1)c1ccccc1F	Cycloheximide cs 37.7, Pf growth 96h inconclusive (no result: Shiga toxin inh)
COc1ccc(N(CC(=O)NCc2ccc3c(c2)OCO3)C(=O)CCC(=O)Nc2ccccn2)cc1	none
COc1ccc(O)c(-c2cc(-c3cccc(Br)c3)n[nH]2)c1	Cycloheximide cs 31.7, Shiga toxin inh 29.1, Pf growth 96h inconclusive (no result: Pf growth 48h)
O=C(Nc1nnc(-c2ccccc2SCc2ccccc2F)s1)Nc1ccccc1F	none (no result: Pf growth 48h)
O=C1C2C3C=CC(C3)C2C(=O)N1c1nc2ccccc2s1 (configuration not stated)	Pf growth 96h 8.3µM
COc1ccc(N(CC(=O)Nc2ccc3c(c2)OCCO3)S(=O)(=O)c2cccc(C)c2)cc1	Pf growth 48h inconclusive (no result: Cycloheximide cs, NS1 inh, Shiga toxin inh)
COc1ccc(OC)c(/C=N/NC2=NS(=O)(=O)c3ccccc32)c1	none
Oc1ccc(-c2csc(Nc3ncccn3)n2)cc1O	Cycloheximide cs 33, Shiga toxin inh 103 (no result: NS1 inh)
Cc1cccc(NC(=O)C2CCCN(C(=O)Nc3ccc(F)cc3)C2)c1 (configuration not stated)	Pf growth 96h inconclusive
Cc1ccc2nc(-c3cccc(Br)c3)cc(C(=O)NC3=NCCS3)c2c1	Shiga toxin inh 76, Pf growth 48h 4.7µM
CCOC(=O)COc1ccc(S(=O)(=O)N2CCN(c3ccccc3)CC2)cc1	none
Cc1ccc(Cn2c(CN3CCN(C(=O)c4ccco4)CC3)nc3c2c(=O)n(C)c(=O)n3C)cc1	Pf growth 48h 2.1µM, Pf growth 96h inconclusive
CC(=O)c1ccc(NC(=O)c2noc3c2CCCCC3)cc1	Cycloheximide cs 39.9, Shiga toxin inh 44.1
CC(C)(C)NC(=O)C(OC(=O)c1cccs1)c1ccc(F)cc1 (configuration not stated)	none (no result: NS1 inh)
CCN(CC)CCC(c1ccc2c(c1)OCO2)c1c(OC)cc(OC)c2c(C)cc(=O)oc12 (configuration not stated)	none (no result: NS1 inh, Pf growth 48h, Pf growth 96h)
Cc1cccc(NC(=O)COc2ccccc2C(=O)NC(C)c2ccccc2)c1 (configuration not stated)	Pf growth 96h 9.3µM
CN=c1c([N+](=O)[O-])nn(-c2ccc3c(c2)OCCO3)n1O	Cycloheximide cs 32, Shiga toxin inh 61
CC(=O)N1CCN(C(=O)CCc2cc(C(C)(C)C)c(O)c(C(C)(C)C)c2)CC1	Pf growth 48h inconclusive, Pf growth 96h 13.1µM
COc1cccc(-c2nnc(NC(=O)c3ccc(S(=O)(=O)N4CC(C)OC(C)C4)cc3)o2)c1 (configuration not stated)	none (no result: Pf growth 48h)
O=C(NNc1nc2cc3c(cc2s1)OCO3)c1cccc(F)c1	Cycloheximide cs 60.8, Shiga toxin inh active, Pf growth 96h inconclusive
Cn1c(CC(=O)NNC(=O)c2ccccc2[N+](=O)[O-])nc2ccccc21	none (no result: Cycloheximide cs, NS1 inh, Shiga toxin inh)
O=C(NC(=S)Nc1ccc(Br)cc1)C1CCCCC1	Pf growth 48h inconclusive
Cc1ccc(C(=O)NC(C(=O)Nc2ccccc2)c2ccccc2)cc1 (configuration not stated)	NS1 inh inconclusive, Pf growth 48h 9.28µM
Cc1ccc(C(=O)/C=C/c2c[nH]c3ccccc23)cc1	Cycloheximide cs 52, Shiga toxin inh 148
COc1ccc(Br)cc1/C=N/NC(=O)c1nc(-c2ccccc2)n2c1CCCCC2	Pf growth 96h 7.4µM (no result: Pf growth 48h)
COC(=O)c1ccccc1C(=O)N1CCCC(CNC(=O)c2ccc(F)cc2)C1 (configuration not stated)	Cycloheximide cs 12
COc1ccc(-c2nsc3c(N4CCN(C(=O)c5ccco5)CC4)ncnc23)cc1	Pf growth 96h inconclusive
O=C(Nc1ccccn1)c1cc2ccccc2cc1O	Cycloheximide cs 31, Shiga toxin inh 96
COc1ccccc1NC(=O)Cn1cc(C(=O)C(=O)N2CCOCC2)c2ccccc21	none
